Assay outcomes deposited in PubChem by several laboratories.
STK33 kinase inh – blocks human STK33 kinase activity; inhibition, % at 10 µM; AID 2661; purified STK33, MBP phosphorylation, ADP-Glo luminescence; hit rate 0.073% among 320,000; Q9BYT3;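 active = inhibition at or above 25%, using the most active replicate where run in duplicate; inactive = inhibition below 25%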
HIF activator – HIF pathway transcriptional activation; hit rate 0.32% among 300,000; U2OS HRE-luciferase reporter, luminescence; normalized: DMSO 0%, desferrioxamine 100%; AID 1910; activation, % at 7.5 µM (by protocol);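 active = mean activation of at least 10% of the iron chelator positive control signal, with at least half of replicates also reaching 10%; inconclusive = mean and replicate majority disagree about reaching 10%; inactive = mean and most replicates under 10%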
PP1 counter – counter-screen for PP5 inhibitors: inhibitors of human PP1-alpha; purified PP1alpha, OMFP fluorescence; inhibition, % at 6.7 µM; hit rate 0.9% among 320,000;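 active = inhibition above the mean inhibition of all tested compounds plus 3 SD, computed separately for each screening campaign, cut at about 15% in these data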
PP5 primary – inhibitors of human protein phosphatase 5 (PP5) | hit rate 0.18% among 320,000 | purified PP5c, OMFP substrate fluorescence | P53041 | AID 1987 | inhibition, % at 6.7 µM;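 active = inhibition above the campaign's mean inhibition across all tested compounds plus 3 SD, cut at about 9.5% in these data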;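 also: 0% = DMSO only and 100% = 100 µM cantharidin control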
Target sequence (P53041 whole entry, looked up): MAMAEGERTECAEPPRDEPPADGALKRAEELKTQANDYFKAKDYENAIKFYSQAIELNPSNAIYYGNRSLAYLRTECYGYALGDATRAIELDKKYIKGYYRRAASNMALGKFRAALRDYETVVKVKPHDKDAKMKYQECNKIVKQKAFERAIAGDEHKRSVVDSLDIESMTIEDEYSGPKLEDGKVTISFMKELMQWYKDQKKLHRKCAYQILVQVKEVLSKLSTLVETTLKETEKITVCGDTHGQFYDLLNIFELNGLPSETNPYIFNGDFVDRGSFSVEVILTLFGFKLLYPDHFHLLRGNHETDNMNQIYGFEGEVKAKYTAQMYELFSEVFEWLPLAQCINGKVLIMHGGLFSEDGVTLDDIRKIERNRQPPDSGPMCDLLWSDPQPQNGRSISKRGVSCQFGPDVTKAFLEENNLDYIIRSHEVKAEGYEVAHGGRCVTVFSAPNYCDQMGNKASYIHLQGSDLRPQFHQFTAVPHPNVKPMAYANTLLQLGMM
Dyrk1A ADPGlo – blocks rat Dyrk1A kinase activity; Q63470; ADP-Glo luminescence, NFATc1 peptide; inhibition, % at 12.5 µM; hit rate 0.43% among 310,000; AID 504441; in the data active = inhibition above about 50%;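 also: plate controls were vehicle with enzyme for no effect and no enzyme for full effect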
ADP-Glo artifact – counter-screen for Dyrk1A inhibitors: ADP-Glo luciferase artifacts | shares compounds with Dyrk1A ADPGlo | ADP-Glo luciferase artifact assay, no Dyrk1A, luminescence | AC50, µM (series often up to 12 µM), without a hit: at the top dose activity change, negative = inhibition | 1,300 tested, under 10 active;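 active = fitted half-maximal dose AC50 no more than ten times the top valid tested dose, with luminescence dropping as dose rises; inconclusive = poor fit, or flat fit with 30 to 70% inhibition; inactive = the rest, signal increases included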
The depositor's hits bear a star; ? = inconclusive; / = no result given; ! = not active in a repeat. Hits are enriched below; roughly 1.5% of the tested compounds scored in any of these assays.

SMILES	STK33 kinase inh	HIF activator	PP1 counter	PP5 primary	Dyrk1A ADPGlo	ADP-Glo artifact
Cc1cc(N2C(=O)C(O)=C(C(=O)c3ccco3)C2c2ccc(O)cc2)no1 (stereo not drawn)	-2	0	-5	0	5	/
CCN1CCN(Cc2ccc(NC(=O)c3ccc(C)c(NC(=O)N4CCNC4=O)c3)cc2C(F)(F)F)CC1	4	2	2	0	54*!	7%
O=C(Nc1ccccc1Oc1ccccc1)c1cccs1	-2	2	3	3	-4	/
CNC(=S)N/N=C/c1ccc(-c2cccc(C(=O)O)c2)o1	1	-3	-5	0	62*	9%
COc1ccc(NC(=O)NNC(=O)COc2ccc3ccccc3c2)cc1OC	1	-1	-1	1	-2	/
CN=Cc1sc2ccccc2c1O	0	0	-6	1	9	/
O=C(NCc1ccco1)c1nc2c(nnn2Cc2ccccc2Cl)c(=O)[nH]1	-2	0	9	2	-5	/
CCc1ccc2nc(NC(=O)C3CSC4(C)CCC(=O)N34)sc2c1 (stereo not drawn)	0	3	0	2	61*	10%
Oc1c(Cl)c(Cl)c2ncccc2c1Cl	/	/	/	/	55*	9%
C[C@@H]1O[C@@H](O[C@H]2[C@H](O)[C@@H](O)[C@H](Oc3c(-c4ccc(O)c(O)c4)oc4cc(O)cc(O)c4c3=O)O[C@@H]2CO)[C@H](O)[C@H](O)[C@H]1O	5	/	1	1	52*	7%
CCN(C[C@H]1N[C@@](Cc2ccccc2)(C(=O)OC)[C@H]2C(=O)N(Cc3ccccc3)C(=O)[C@@H]12)S(=O)(=O)c1ccc(C(C)(C)C)cc1	1	/	/	/	/	/
CSc1nc2sccc2c(=O)[nH]1	1	0	-2	1	0	/
COc1cc(S(=O)(=O)NCC2(N3CCCCC3)CCCCC2)ccc1NC(C)=O	/	/	/	/	6	/
Cn1cc([N+](=O)[O-])c(C(=O)NC2CCCCCC2)n1	0	-1	/	/	5	/
S=C(Nc1cccnc1)Nc1cccc2cnccc12	27*	-2	-4	-1	60*	9%
O=c1ccn(-c2cccc(C(F)(F)F)c2)nc1-c1ccn(-c2ccccc2F)n1	2	0	4	5	22	/
CCOC(=O)c1cnc2ccc(C)cc2c1Nc1ccc(N2CCOCC2)cc1	5	-2	1	2	61*	8%
CC1CCc2nc(NC(=O)CN3CCN(Cc4ccc5c(c4)OCO5)CC3)sc2C1 (stereo not drawn)	1	0	2	6	55*	9%
Cc1ccccc1NC(=O)COc1coc(CN2CCCc3ccccc32)cc1=O	-2	1	0	3	-7	/
CSc1nc(N)nc2c1ncn2CC(=O)N1CCN(Cc2c(C)cc(C)cc2C)CC1	1	/	/	/	3	/
Cc1ccc(O)c(NC(=O)c2ccc3c(c2)C(=O)N(Cc2cccnc2)C3=O)c1	0	0	6	0	0	/
NC(=O)N/N=C\c1cc(Br)ccc1O	6	0	1	1	42	/
O=C1OCC/C1=C\c1ccc(O)cc1	9	0	1	1	92*	7%
O=[N+]([O-])c1ccccc1-c1cc(-c2ccccc2O)n[nH]1	1	0	0	2	51*	11%
COc1cc(/C=C2\Oc3cc(O)ccc3C2=O)ccc1O	-3	3	-5	2	93*	8%
SMILES	STK33 kinase inh	HIF activator	PP1 counter	PP5 primary	Dyrk1A ADPGlo	ADP-Glo artifact
COc1ccc2[nH]c(C(=O)N/N=C/c3ccccc3OC)cc2c1	0	?	0	4	63*	10%
COc1ccc([N+](=O)[O-])c(OC)c1C(=O)NC(=O)Nc1nc(C)nc(C)n1	-1	-1	-1	-1	2	/
O=C(c1ccccc1)c1ccc(OCC(O)CNCc2cccc(Cl)c2)cc1 (stereo not drawn)	1	-34	/	/	-2	/
Cc1cccc(OCCC(=O)N(C)CC(=O)Nc2cccc3ccccc23)c1	-3	0	1	1	-2	/
C[C@@H]1O[C@@H](OC[C@H]2O[C@@H](Oc3cc(O)c4c(=O)cc(-c5ccc(O)c(O)c5)oc4c3)[C@H](O)[C@@H](O)[C@@H]2O)[C@H](O)[C@H](O)[C@H]1O	5	/	/	/	59*	13%
COc1cc(/C=C2\SC(N)=NC2=O)cc(Cl)c1O	2	0	-1	-1	61*	10%
c1cncc(-c2ccc3ncnc(NCc4cccs4)c3c2)c1	2	/	/	/	37	/
Cc1ccc2nc(/C(C#N)=C\c3cc(O)ccc3[N+](=O)[O-])[nH]c2c1	4	1	-1	-2	77*	6%
CC(C)CCNC(=O)CNC(=S)N(Cc1ccccc1)Cc1cccnc1	-1	-1	1	2	11	/
COc1c(O)ccc(/C=C(\C#N)c2nc3ccccc3[nH]2)c1[N+](=O)[O-]	12	1	5	5	73*	8%
COc1ccc(-c2n(CC(=O)OC3CC(C)CCC3C(C)C)c3ccccc3[n+]2C)cc1 (stereo not drawn)	/	0	/	/	2	/
Cc1nc(S/C(=C/c2ccc(-c3ccc(Cl)cc3)o2)C(=O)O)n[nH]1	-1	0	11	1	10	/
COc1ccc2c(C#CCCO)c(-c3ccc(S(C)(=O)=O)cc3)sc2c1	-1	/	/	/	56*	9%
CCc1ccc(NC(=S)N(Cc2cccc(Br)c2)CC2CCC(C(=O)O)CC2)cc1 (stereo not drawn)	-2	0	-2	-1	-4	/
COc1ccc(-c2ccnc3nc(N4CCOCC4)nn23)cc1	0	0	-12	2	14	/
CC(=O)NC(c1ccc(Cl)cc1)c1ccc2cccnc2c1O (stereo not drawn)	/	/	/	/	-4	/
CC(=O)N(C)C1=C(O)c2ccccc2C(=O)C1=O	0	0	-5	0	5	/
CC1CCN(C(=O)CNC(=O)CNS(=O)(=O)c2ccccc2)CC1	-2	-2	-2	1	-2	/
COc1ccc(C2c3c(c(C)c(C)oc3=O)Oc3c(C)c(C)oc(=O)c32)cc1	-3	/	3	2	31	/
CCN(CC(O)CON=C1c2ccccc2-c2ccccc21)S(=O)(=O)c1ccc(C)cc1 (stereo not drawn)	-1	/	1	5	/	/
c1cncc(-c2ccc3[nH]ccc3c2)c1	2	/	-7	-1	55*	7%
COc1ccc(/C=N/n2c(-c3ccccc3)n[nH]c2=S)cc1	5	-1	-3	2	-3	/
O=C1OCc2cccc3cccc1c23	1	0	-3	-3	51*	8%
Cc1cc(C)c(CN2CCN(C(=O)Cn3ccc(N)nc3=O)CC2)c(C)c1	0	/	0	-1	50*	8%
COc1cc2c(C#N)c(N3CCCC3)nc(N)c2c(N)n1	0	0	0	2	53*!	12%
O=C(c1ccco1)N1CCN(S(=O)(=O)c2ccc(F)cc2)CC1	-1	0	-2	-1	2	/
COc1ccc(C(=O)COC(=O)C2COc3ccccc3O2)cc1F (stereo not drawn)	0	/	/	/	/	/
Cc1ccc2c(c1C)-c1c(ccc(C)c1C)C(=O)C2=O	/	/	/	/	54*	9%
O=C1/C(=C/c2ccc(O)c(O)c2)Oc2cc(O)ccc21	46*	/	-6	2	68*	9%
